# In article PMC7862700, “An all-to-all approach to the identification of sequence-specific readers for epigenetic DNA modifications on cytosine”:
# Experiments:
# Assay in all cases: DAPPL (digital affinity profiling via proximity ligation, sequencing); 10 mM Tris-HCl pH 7.5, 50 mM NaCl, 1 mM DTT, 4% glycerol, room temperature, 30 min; GST-TFs on glutathione beads, 16-mer random dsDNA library, 0.1% formaldehyde crosslink after washing; high values mean tight binding
# FLI1 = molecular target: T1, FLI1 (Homo sapiens, UniProt Q01543 1-452); conditions: protein: recombinant; tags: N-terminal GST; dsDNA, one strand shown
# T1 sequence: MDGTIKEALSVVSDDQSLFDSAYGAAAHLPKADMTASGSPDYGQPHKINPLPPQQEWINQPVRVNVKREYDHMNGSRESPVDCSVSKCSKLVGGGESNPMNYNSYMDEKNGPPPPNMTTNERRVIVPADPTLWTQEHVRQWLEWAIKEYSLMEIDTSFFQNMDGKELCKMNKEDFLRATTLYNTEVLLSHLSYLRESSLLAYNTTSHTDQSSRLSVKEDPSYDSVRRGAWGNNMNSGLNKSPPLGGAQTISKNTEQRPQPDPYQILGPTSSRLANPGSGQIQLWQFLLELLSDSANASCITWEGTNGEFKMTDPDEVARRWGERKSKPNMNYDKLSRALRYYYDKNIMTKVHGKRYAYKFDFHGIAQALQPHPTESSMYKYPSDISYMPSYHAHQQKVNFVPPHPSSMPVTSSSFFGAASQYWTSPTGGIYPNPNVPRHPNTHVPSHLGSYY
# Method in brief: (§1)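 Human transcription factors fused to GST were expressed in yeast, captured on glutathione beads, given DNA barcodes and pooled with a GST-only negative control. Pools were incubated with 200 nmole of a 16-mer random double-stranded DNA library in Tris/NaCl/DTT/glycerol buffer at room temperature for 30 min. They were then washed, crosslinked with 0.1% formaldehyde, proximity-ligated (BsaI/T4 ligase, 1 h, 37 °C), PCR-amplified and sequenced on an Illumina NextSeq500. Binding signal is each 6-mer's read frequency for a factor divided by its frequency for the GST control.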
# ELK1 = molecular target: T2, ELK1 (Homo sapiens, UniProt P19419 1-428); conditions: protein: recombinant; tags: N-terminal GST; dsDNA, one strand shown
# T2 sequence: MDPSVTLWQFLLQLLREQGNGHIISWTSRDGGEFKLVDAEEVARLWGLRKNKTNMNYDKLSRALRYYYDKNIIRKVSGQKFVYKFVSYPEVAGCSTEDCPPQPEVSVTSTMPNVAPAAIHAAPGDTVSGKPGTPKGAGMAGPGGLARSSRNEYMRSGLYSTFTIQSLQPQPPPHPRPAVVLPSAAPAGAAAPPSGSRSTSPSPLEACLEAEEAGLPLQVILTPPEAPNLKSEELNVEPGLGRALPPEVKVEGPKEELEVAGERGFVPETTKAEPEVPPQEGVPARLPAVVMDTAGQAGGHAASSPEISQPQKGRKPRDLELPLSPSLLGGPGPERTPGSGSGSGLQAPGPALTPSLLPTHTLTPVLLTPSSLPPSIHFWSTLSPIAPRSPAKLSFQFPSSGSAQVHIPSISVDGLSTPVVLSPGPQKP
# Method in brief: as §1
# GABPA = molecular target: T3, GABPA (Homo sapiens, UniProt Q06546 1-454); conditions: protein: recombinant; tags: N-terminal GST; dsDNA, one strand shown
# T3 sequence: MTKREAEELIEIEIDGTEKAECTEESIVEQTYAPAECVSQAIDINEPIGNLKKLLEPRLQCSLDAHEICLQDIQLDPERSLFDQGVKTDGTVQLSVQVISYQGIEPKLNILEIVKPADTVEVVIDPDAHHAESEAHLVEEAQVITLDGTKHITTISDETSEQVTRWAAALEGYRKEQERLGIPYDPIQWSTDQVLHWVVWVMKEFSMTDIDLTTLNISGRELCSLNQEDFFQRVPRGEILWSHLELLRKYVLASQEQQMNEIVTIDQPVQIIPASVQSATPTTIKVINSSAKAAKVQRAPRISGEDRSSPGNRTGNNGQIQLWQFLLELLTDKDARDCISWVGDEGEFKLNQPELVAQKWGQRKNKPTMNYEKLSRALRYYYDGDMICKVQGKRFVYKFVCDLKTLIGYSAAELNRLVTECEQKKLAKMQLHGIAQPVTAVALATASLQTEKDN
# Method in brief: as §1
# ERG = molecular target: T4, ERG (Homo sapiens, UniProt P11308 1-479); conditions: protein: recombinant; tags: N-terminal GST; dsDNA, one strand shown
# T4 sequence: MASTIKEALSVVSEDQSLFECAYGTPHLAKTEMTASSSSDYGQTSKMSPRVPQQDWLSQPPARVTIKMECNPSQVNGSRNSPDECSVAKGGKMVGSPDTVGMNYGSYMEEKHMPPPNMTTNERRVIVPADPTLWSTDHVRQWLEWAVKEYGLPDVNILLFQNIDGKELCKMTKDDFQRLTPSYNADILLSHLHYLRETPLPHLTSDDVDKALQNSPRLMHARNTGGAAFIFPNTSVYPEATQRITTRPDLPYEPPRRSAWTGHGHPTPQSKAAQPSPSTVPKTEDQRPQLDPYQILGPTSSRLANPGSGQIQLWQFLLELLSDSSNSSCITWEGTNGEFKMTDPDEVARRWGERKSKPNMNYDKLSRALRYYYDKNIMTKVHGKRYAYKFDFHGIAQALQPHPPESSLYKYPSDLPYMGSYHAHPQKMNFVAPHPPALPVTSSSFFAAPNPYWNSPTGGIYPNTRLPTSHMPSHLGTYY
# Method in brief: as §1
# ELF1 = ELF1 (Homo sapiens, UniProt P32519 1-619); conditions: protein: recombinant; tags: N-terminal GST; dsDNA, one strand shown
# Sequence of ELF1 (P32519 whole entry): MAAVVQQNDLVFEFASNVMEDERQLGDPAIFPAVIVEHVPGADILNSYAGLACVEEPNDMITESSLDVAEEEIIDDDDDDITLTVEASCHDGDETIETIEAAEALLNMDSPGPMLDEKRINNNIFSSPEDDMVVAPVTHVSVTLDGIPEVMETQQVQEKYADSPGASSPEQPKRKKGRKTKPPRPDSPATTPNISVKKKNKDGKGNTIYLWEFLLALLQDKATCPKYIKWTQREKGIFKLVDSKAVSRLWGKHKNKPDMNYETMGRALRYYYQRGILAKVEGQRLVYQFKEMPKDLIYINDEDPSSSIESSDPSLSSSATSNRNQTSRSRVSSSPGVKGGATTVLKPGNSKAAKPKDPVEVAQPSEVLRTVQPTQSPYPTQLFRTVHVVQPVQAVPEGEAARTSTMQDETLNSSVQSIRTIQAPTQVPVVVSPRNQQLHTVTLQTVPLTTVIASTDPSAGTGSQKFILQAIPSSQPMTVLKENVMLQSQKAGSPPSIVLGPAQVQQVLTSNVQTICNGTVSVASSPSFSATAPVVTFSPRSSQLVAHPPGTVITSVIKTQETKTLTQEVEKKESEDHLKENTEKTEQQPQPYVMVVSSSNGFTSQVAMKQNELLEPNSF
# Method in brief: as §1
# EHF = molecular target: T5, EHF (Homo sapiens, UniProt Q9NZC4 1-300); conditions: protein: recombinant; tags: N-terminal GST; dsDNA, one strand shown
# T5 sequence: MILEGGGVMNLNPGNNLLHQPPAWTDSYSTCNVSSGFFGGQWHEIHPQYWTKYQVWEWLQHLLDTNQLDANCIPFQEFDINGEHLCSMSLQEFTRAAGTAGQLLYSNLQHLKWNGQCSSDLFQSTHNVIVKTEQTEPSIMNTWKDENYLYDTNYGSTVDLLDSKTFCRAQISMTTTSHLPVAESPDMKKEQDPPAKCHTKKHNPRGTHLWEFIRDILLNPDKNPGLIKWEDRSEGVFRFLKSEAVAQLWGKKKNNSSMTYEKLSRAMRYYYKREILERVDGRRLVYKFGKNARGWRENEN
# Method in brief: as §1
# SPI1 = SPI1 (Homo sapiens, UniProt P17947 1-270); conditions: protein: recombinant; tags: N-terminal GST; dsDNA, one strand shown
# Method in brief: as §1
# SPIB = SPIB (Homo sapiens, UniProt Q01892 1-262); conditions: protein: recombinant; tags: N-terminal GST; dsDNA, one strand shown
# Sequence of SPIB (Q01892 whole entry): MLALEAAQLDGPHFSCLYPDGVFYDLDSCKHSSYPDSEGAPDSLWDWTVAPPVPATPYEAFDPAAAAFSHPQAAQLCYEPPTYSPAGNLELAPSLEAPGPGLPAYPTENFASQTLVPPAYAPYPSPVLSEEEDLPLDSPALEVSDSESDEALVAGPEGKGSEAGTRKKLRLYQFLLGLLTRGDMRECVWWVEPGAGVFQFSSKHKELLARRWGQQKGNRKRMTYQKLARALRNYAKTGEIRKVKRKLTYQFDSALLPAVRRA
# Method in brief: as §1
# ELK3 = molecular target: T6, ELK3 (Homo sapiens, UniProt P41970 1-407); conditions: protein: recombinant; tags: N-terminal GST; dsDNA, one strand shown
# T6 sequence: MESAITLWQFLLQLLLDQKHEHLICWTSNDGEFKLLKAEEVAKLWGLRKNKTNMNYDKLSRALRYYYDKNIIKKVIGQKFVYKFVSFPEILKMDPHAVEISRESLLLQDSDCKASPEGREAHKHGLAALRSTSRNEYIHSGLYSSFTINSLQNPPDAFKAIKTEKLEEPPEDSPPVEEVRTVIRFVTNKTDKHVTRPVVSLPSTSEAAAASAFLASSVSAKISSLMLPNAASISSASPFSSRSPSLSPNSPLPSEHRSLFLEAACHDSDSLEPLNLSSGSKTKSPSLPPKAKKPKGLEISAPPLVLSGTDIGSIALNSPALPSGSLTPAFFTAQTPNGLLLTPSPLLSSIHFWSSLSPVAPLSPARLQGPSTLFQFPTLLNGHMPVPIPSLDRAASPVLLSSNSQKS
# Method in brief: as §1
# FEV = molecular target: T7, FEV (Homo sapiens, UniProt Q99581 1-238); conditions: protein: recombinant; tags: N-terminal GST; dsDNA, one strand shown
# T7 sequence: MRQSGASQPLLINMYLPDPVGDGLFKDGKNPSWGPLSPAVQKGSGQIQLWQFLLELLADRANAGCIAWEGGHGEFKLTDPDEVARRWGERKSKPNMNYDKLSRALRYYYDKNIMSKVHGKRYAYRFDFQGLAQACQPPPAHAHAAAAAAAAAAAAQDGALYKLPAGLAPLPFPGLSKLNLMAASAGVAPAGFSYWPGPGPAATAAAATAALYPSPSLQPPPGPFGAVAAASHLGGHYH
# Method in brief: as §1
# ETV5 = ETV5 (Homo sapiens, UniProt P41161 1-510); conditions: protein: recombinant; tags: N-terminal GST; dsDNA, one strand shown
# Sequence of ETV5 (P41161 whole entry): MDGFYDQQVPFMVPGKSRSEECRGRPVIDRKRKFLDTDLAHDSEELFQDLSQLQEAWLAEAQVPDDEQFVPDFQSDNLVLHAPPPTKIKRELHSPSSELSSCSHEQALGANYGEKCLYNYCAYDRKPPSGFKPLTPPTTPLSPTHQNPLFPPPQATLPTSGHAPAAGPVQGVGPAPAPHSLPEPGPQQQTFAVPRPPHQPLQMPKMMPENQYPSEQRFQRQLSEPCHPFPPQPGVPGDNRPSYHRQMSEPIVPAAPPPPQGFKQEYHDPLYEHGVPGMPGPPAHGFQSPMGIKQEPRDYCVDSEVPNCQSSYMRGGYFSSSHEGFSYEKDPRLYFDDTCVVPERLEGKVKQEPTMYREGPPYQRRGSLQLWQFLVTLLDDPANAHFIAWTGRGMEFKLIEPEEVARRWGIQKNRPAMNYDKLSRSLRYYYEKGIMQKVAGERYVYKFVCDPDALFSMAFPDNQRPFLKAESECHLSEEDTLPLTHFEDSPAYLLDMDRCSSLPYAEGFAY
# Method in brief: as §1
# HSF1 = HSF1 (Homo sapiens, UniProt Q00613 1-529); conditions: protein: recombinant; tags: N-terminal GST; chain copies: 3; dsDNA, one strand shown
# Sequence of HSF1 (Q00613 whole entry): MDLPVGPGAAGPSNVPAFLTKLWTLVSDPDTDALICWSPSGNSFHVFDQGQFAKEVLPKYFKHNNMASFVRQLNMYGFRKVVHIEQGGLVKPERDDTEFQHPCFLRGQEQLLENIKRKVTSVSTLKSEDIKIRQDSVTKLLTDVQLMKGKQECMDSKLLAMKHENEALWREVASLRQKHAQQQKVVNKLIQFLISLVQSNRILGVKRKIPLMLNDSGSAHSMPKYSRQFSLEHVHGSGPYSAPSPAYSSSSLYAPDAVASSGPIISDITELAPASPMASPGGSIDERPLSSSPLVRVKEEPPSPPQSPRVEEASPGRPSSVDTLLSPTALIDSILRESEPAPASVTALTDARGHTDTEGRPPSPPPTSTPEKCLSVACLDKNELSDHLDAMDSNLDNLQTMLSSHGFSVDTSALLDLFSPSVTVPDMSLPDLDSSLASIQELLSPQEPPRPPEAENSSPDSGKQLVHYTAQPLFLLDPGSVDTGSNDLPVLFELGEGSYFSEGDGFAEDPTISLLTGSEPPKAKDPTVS
# Method in brief: as §1
# SPIC = molecular target: T8, SPIC (Homo sapiens, UniProt Q8N5J4 1-248); conditions: protein: recombinant; tags: N-terminal GST; dsDNA, one strand shown
# T8 sequence: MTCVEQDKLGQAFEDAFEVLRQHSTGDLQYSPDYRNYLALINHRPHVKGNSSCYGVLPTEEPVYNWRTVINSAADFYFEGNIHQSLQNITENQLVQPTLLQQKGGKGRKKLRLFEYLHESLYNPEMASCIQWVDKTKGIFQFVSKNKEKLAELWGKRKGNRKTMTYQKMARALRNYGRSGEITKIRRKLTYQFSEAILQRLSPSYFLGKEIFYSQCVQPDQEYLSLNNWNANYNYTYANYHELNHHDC
# Method in brief: as §1
# ELF4 = ELF4 (Homo sapiens, UniProt Q99607 1-663); conditions: protein: recombinant; tags: N-terminal GST; dsDNA, one strand shown
# Sequence of ELF4 (Q99607 whole entry): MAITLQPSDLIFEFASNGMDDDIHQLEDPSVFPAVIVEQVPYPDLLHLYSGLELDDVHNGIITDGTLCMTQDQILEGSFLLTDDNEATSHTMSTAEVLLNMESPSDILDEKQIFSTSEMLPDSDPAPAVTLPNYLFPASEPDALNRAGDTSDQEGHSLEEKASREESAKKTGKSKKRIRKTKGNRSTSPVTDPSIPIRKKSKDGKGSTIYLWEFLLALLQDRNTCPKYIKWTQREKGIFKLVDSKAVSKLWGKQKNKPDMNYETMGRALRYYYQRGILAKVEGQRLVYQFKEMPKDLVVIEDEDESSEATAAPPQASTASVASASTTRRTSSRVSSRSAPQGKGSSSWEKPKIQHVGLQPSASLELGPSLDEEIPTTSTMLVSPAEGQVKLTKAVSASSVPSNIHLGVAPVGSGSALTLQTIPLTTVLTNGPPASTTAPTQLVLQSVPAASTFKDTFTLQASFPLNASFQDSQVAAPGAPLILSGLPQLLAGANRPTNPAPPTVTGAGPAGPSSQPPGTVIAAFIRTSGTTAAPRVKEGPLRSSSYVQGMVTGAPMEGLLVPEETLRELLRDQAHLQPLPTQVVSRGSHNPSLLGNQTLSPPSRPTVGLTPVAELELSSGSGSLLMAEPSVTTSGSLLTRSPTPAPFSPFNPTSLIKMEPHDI
# Method in brief: as §1
# ELK4 = molecular target: T9, ELK4 (Homo sapiens, UniProt P28324-2 1-405); conditions: protein: recombinant; tags: N-terminal GST; dsDNA, one strand shown
# T9 sequence: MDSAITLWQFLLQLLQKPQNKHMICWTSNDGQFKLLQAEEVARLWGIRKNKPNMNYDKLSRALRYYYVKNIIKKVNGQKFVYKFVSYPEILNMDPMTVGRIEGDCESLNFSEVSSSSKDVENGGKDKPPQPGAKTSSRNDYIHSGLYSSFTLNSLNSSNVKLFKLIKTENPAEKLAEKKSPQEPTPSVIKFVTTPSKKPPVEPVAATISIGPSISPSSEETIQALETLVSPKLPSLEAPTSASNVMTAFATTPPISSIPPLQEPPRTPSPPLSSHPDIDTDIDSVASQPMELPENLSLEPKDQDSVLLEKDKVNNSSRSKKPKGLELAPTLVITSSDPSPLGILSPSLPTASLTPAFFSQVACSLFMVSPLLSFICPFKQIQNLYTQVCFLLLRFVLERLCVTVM
# Method in brief: as §1
# ETV2 = molecular target: T10, ETV2 (Homo sapiens, UniProt O00321 1-342); conditions: protein: recombinant; tags: N-terminal GST; dsDNA, one strand shown
# T10 sequence: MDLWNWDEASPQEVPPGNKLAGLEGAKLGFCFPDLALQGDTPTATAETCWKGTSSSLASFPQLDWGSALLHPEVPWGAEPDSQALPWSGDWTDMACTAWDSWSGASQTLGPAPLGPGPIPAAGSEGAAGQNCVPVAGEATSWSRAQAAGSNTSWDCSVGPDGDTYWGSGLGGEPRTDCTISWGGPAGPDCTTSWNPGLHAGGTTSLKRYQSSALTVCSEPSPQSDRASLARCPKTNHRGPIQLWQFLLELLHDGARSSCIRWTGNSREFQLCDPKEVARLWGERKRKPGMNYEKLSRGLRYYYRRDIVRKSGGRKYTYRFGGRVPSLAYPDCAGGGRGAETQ
# Method in brief: as §1
# ELF3 = molecular target: T11, ELF3 (Homo sapiens, UniProt P78545 1-371); conditions: protein: recombinant; tags: N-terminal GST; dsDNA, one strand shown
# T11 sequence: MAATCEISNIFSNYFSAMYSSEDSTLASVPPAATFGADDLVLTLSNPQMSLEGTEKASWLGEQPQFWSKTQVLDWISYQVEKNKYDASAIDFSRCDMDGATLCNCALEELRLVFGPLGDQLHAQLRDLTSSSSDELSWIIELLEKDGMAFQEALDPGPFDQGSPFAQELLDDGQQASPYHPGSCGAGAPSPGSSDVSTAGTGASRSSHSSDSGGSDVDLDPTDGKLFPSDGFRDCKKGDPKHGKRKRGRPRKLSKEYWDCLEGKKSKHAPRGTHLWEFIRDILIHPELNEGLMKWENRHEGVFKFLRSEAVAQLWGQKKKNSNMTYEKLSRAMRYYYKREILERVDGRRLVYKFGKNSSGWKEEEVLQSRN
# Method in brief: as §1
# CRX = CRX (Homo sapiens, UniProt O43186 1-299); conditions: protein: recombinant; tags: N-terminal GST; dsDNA, one strand shown
# Sequence of CRX (O43186 whole entry): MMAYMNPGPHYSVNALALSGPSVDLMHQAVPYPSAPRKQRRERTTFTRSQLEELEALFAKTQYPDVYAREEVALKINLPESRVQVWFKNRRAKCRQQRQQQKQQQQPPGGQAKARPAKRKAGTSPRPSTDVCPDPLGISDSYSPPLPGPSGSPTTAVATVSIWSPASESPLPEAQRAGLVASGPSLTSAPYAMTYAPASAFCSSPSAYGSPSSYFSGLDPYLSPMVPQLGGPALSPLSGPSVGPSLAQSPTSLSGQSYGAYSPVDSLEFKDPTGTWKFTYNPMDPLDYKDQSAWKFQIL
# Method in brief: as §1
# ETV1 = ETV1 (Homo sapiens, UniProt P50549 1-477); conditions: protein: recombinant; tags: N-terminal GST; dsDNA, one strand shown
# Sequence of ETV1 (P50549 whole entry): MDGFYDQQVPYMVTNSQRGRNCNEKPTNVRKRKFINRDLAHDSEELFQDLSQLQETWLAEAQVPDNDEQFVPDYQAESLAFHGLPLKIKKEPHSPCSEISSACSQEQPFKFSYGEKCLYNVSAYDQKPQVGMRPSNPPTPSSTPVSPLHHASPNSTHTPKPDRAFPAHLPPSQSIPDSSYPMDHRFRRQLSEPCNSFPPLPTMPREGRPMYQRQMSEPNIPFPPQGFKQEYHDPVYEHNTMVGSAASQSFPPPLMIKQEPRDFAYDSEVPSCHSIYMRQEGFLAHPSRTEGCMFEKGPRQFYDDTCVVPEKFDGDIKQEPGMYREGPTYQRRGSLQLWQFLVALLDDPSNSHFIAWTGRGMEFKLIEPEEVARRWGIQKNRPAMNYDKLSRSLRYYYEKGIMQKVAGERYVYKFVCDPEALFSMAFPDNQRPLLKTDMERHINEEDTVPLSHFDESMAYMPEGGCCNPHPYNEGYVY
# Method in brief: as §1
sequence,measurement,setting,value
TATTGG,binding signal,FLI1,"1.12 fold enrichment (6-mer frequency, TF over GST control)"
same,binding signal,ELK1,"1.14 fold enrichment (6-mer frequency, TF over GST control)"
same,binding signal,GABPA,"1.22 fold enrichment (6-mer frequency, TF over GST control)"
same,binding signal,ERG,"1.15 fold enrichment (6-mer frequency, TF over GST control)"
same,binding signal,ELF1,"1.22 fold enrichment (6-mer frequency, TF over GST control)"
same,binding signal,EHF,"1.26 fold enrichment (6-mer frequency, TF over GST control)"
same,binding signal,SPI1,"1.06 fold enrichment (6-mer frequency, TF over GST control)"
same,binding signal,SPIB,"1.24 fold enrichment (6-mer frequency, TF over GST control)"
same,binding signal,ELK3,"1.07 fold enrichment (6-mer frequency, TF over GST control)"
same,binding signal,FEV,"1.14 fold enrichment (6-mer frequency, TF over GST control)"
same,binding signal,ETV5,"1.19 fold enrichment (6-mer frequency, TF over GST control)"
same,binding signal,HSF1,"1.2 fold enrichment (6-mer frequency, TF over GST control)"
same,binding signal,SPIC,"1.19 fold enrichment (6-mer frequency, TF over GST control)"
same,binding signal,ELF4,"1.21 fold enrichment (6-mer frequency, TF over GST control)"
same,binding signal,ELK4,"1.28 fold enrichment (6-mer frequency, TF over GST control)"
same,binding signal,ETV2,"1.14 fold enrichment (6-mer frequency, TF over GST control)"
same,binding signal,ELF3,"1.24 fold enrichment (6-mer frequency, TF over GST control)"
same,binding signal,CRX,"1.4 fold enrichment (6-mer frequency, TF over GST control)"
same,binding signal,ETV1,"1.13 fold enrichment (6-mer frequency, TF over GST control)"
